Consider 40 molecules from the supplement of paper PMC13380429.

This assay has as its system Vero E6 infected with SARS-CoV-2. As to the kind of experiment: inhibition of SARS-CoV-2 cytopathic effect; higher = more antiviral protection, active = above 15. The conditions noted are these: 8.33 nM; 48 h. (Damage to the host cells serves as the signal in cytopathic effect assays.)
For the molecule `COc1ccnc(C[S+]([O-])c2nc3cc(OC(F)F)ccc3[nH]2)c1OC` (stereo not given) [pantoprazole], the “inhibition of SARS-CoV-2 cytopathic effect” value (shortened to “inhibition”) was -2.35% (inactive). To `C=CC[C@]1(O)CC[C@H]2[C@@H]3CCC4=CCCC[C@@H]4[C@H]3CC[C@@]21C` [allylestrenol] belongs -2.16% (inactive); to `C[C@H](/C=C/[C@H](C)C(C)(C)O)[C@H]1CC[C@H]2/C(=C/C=C3C[C@@H](O)C[C@H](O)C3)CCC[C@]12C` [paricalcitol], 3.37% (inactive).

With `C/C(=N\Nc1nnc2c(n1)[nH]c1c(C)cccc12)c1ccccn1`, the “inhibition” value was -0.485% (inactive).

Regarding `COC(=O)[C@H](c1ccccc1Cl)N1CCc2sccc2C1` [clopidogrel], the “inhibition” value was 0.66% (inactive).

Regarding `CC(=O)N[C@@H](CS)C(=O)O` [acetylcysteine], the “inhibition” value is 1.77% (inactive). To `COc1ccc(N2CCOCC2)c2sc(NC(=O)N3CCC(C)(O)CC3)nc12` [tozadenant] belongs 8.03% (inactive); to `Cc1c(C)c2c(c(C)c1O)CC[C@@](C)(CCC[C@H](C)CCC[C@H](C)CCCC(C)C)O2` [vitamin-E], 3.3% (inactive). To `COc1ccn2ncc(-c3nc4[nH]nc(NC(=O)c5ccc(F)cc5)c4cc3F)c2c1` belongs -0.95% (inactive). To `C[C@@H]1NC(=O)[C@@H]2CCCN2C(=O)[C@H](CC(N)=O)NC(=O)[C@@H]2CSSC[C@H](N)C(=O)N[C@H]3CSSC[C@H](NC1=O)C(=O)N[C@@H]([C@@H](C)O)C(=O)NCC(=O)N[C@H](C(=O)N[C@@H](Cc1ccc(O)cc1)C(=O)O)CSSC[C@H](NC(=O)[C@H](Cc1ccc(O)cc1)NC(=O)[C@H](CCC(=O)O)NC3=O)C(=O)N2` [linaclotide] belongs 0.88% (inactive); to `O=C(c1c2ccccc2cc2ccccc12)N1CCC(N2CCC[C@@H](C(=O)N3CCOCC3)C2)CC1`, -0.08% (inactive). As to `CC(=O)NC[C@H]1CN(c2ccc(-c3ccc(CNCc4cnn[nH]4)cc3)c(F)c2)C(=O)O1` [radezolid], the “inhibition” value was 0.58% (inactive). Take `CCN(CC)CCCCNc1ncc2cc(-c3c(Cl)cccc3Cl)c(NC(=O)NC(C)(C)C)nc2n1`: the “inhibition” value is -1.31% (inactive). Take `CC[C@H]1[C@@H](O)[C@@H]2[C@H](CC[C@]3(C)[C@@H]([C@H](C)CCOS(=O)(=O)O)CC[C@@H]23)[C@@]2(C)CC[C@@H](O)C[C@@H]12`: the “inhibition” value was 1.92% (inactive).

Take `NCc1c[nH]c(=S)n1[C@H]1CCc2c(F)cc(F)cc2C1` [nepicastat]: the “inhibition” value was 1.63% (inactive). The figure for `CC(C)COC(=O)c1ccc(N)cc1` [isobutamben] is -0.5% (inactive); for `Cc1coc2c1C(=O)C(=O)c1c-2ccc2c(C)cccc12` [tanshinone-I] it is -0.7% (inactive); for `CN[C@@H](C)C(=O)N[C@H](C(=O)N1CCC[C@H]1c1nc(C(=O)c2ccc(F)cc2)cs1)C1CCCCC1` it is 2.97% (inactive).

Turning to `Cc1cccc(C)c1NC(=O)CC12CCCN1CCC2` [pilsicainide], the “inhibition” value is 2.77% (inactive). `CC(=O)c1cc([N+](=O)[O-])c(Sc2ccc(F)cc2F)s1`: the “inhibition” value is 1.74% (inactive). `CCOC(=S)SSC(=S)OCC` [dixanthogen]: the “inhibition” value was -1.61% (inactive).

Consider `COc1cc(N)c(Cl)cc1C(=O)OCCCN1CCCCC1`, for which the “inhibition” value was -0.29% (inactive). The figure for `COc1ccc(CN(C(=O)[C@@H](N)Cc2c(C)cc(C(N)=O)cc2C)[C@@H](C)c2ncc(-c3ccccc3)[nH]2)cc1C(=O)O` [eluxadoline] is 1.84% (inactive); for `CCOc1cc(C(C)(C)C)ccc1C1=N[C@@](C)(c2ccc(Cl)cc2)[C@@](C)(c2ccc(Cl)cc2)N1C(=O)N1CCN(CCCS(C)(=O)=O)CC1` it is -0.35% (inactive); for `Cc1ccccc1-n1c(Cn2ncc3c(N)ncnc32)nc2cccc(C)c2c1=O` it is 0.63% (inactive). The figure for `Cc1cccc(Nc2ccncc2S(=O)(=O)NC(=O)NC(C)C)c1` [torasemide] is -0.37% (inactive). To `CC(C)[C@H](CO)Nc1nc(Nc2cccc(Cl)c2)c2ncn(C(C)C)c2n1` [purvalanol-A] belongs -0.55% (inactive). Regarding `CCn1cc(C(=O)O)c(=O)c2cc(F)c(N3CCN(C)CC3)cc21` [pefloxacin], the “inhibition” value is -0.13% (inactive).

Turning to `CCOC(=O)c1ncc2[nH]c3ccc(OCc4ccccc4)cc3c2c1COC`, the “inhibition” value was 0.26% (inactive).

Consider `CC(C[N+](C)(C)C)OC(N)=O` (stereo not given) [bethanechol], for which the “inhibition” value is 2.96% (inactive). To `COc1ccc(/C=C/C(=O)Nc2ccccc2C(=O)O)cc1OC` [tranilast] belongs -1.52% (inactive); to `c1ccc(-c2oc3ncnc(NC[C@@H]4CCCO4)c3c2-c2ccccc2)cc1`, 0.57% (inactive); to `O=C(Nc1ccc([N+](=O)[O-])cc1O)Nc1ccccc1Br`, -0.25% (inactive). In the case of `C[C@]1(COc2ccc(N3CCC(Oc4ccc(OC(F)(F)F)cc4)CC3)cc2)Cn2cc([N+](=O)[O-])nc2O1` [delamanid], the “inhibition” value is 0.01% (inactive). To `CCc1c(-c2ccccc2)c(-c2ccccc2)nn1-c1ccccc1-c1cccc(OCC(=O)O)c1` belongs 3.84% (inactive); to `Nc1ncc2c(n1)CC(c1ccco1)CC2=O` (stereo not given), 3.51% (inactive); to `Nc1ncnc2c1c(-c1cnc3[nH]ccc3c1)nn2C1CCCC1`, -0.16% (inactive). To `CCCCC/C=C\C/C=C\C/C=C\C/C=C\CCCC(=O)Nc1ccc(O)cc1` belongs -1.32% (inactive); to `CCCC(C)NC(=O)c1ccc(Cl)c(Cl)c1` (stereo not given), 1.88% (inactive).

Regarding `CC(C)C[C@@H](N)C1(c2ccc(Cl)cc2)CCC1`, the “inhibition” value is -2.41% (inactive).
